Efflux pump mplx: antifungal efflux pump inhibition, Nile Red retention. S. cerevisiae Candida pump triplex. inhibition, % at 10 µM. hit rate 0.44% among 330,000. AID 485275;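 active means plate passing quality check with inhibition over a set limit, or well fluorescence over plate mean plus 4 SD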;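 further: Nile Red retained in pooled yeast measured as flow cytometry median fluorescence; 0% = buffer negative control and 100% = Enniatin B positive control; higher means more Nile Red kept so more efflux inhibition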
ALR inh: inhibitors of human sulfhydryl oxidase ALR. P55789. purified ALR, DTT oxidation, H2O2 HRP-luminol luminescence. inhibition, % (test concentration not listed). hit rate 3.8% among 290,000;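 active means mean replicate inhibition above about 79%, with every replicate also reaching it, limit read from the data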
Target sequence (P55789 whole entry, looked up): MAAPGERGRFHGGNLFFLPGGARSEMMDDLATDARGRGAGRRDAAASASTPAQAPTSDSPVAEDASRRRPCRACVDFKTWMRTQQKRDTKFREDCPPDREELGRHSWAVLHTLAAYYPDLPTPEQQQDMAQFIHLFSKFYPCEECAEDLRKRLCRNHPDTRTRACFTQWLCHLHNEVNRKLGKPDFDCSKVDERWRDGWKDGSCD
Mot1-301 SUMO: blocks SUMOylation pathway, rescuing yeast Mot1-301 growth; S. cerevisiae Mot1-301 growth rescue, ATP luminescence, 38.5C; percent above DMSO median, 100 means doubled; growth rescue, % at 18.8 µM; hit rate 1% among 320,000; AID 2716;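 active means every valid replicate shows activation above 250% relative to neutral control wells; inactive means the rest, any valid replicate at or below 250%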;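 further: OY570 slx delta 5 strain wells were the positive control but not used for scaling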
VLA-4 inh: inhibition in a human VLA-4 binding assay. P13612. VLA-4 expressing cells, ligand binding flow cytometry. inhibition, % (about 7 µM as worked out from the volumes in the protocol). hit rate 0.2% among 330,000; in the data active means inhibition above about 50%
Bfl-1 A1 inh: inhibitors of the anti-apoptotic protein A1, read as caspase activation; MEF A1-2A-BIM cells, Caspase-Glo 3/7 luminescence, 3 h; percent of clofoctol response, vehicle zero; caspase activation, % (concentration not given with the values); hit rate 0.066% among 330,000;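 active means over half of replicate activation scores above 10%, or exactly half above 10 with the replicate mean above 10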
AHR activator: activators of human aryl hydrocarbon receptor | P35869 | AHR-responsive luciferase reporter cells, luminescence | activation, % at 5 µM | hit rate 2.5% among 320,000; in the data active means activation above about 47%;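 further: 0% = vehicle wells and 100% = reference agonist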
The depositor's hits bear a star; ? = inconclusive; · = no result given. In the library only some 7.2% were active in any assay of this set; here they are far more common.

SMILES | Efflux pump mplx | ALR inh | Mot1-301 SUMO | VLA-4 inh | Bfl-1 A1 inh | AHR activator
O=S(=O)(c1ccc2c(c1)OCCO2)N1CCN(Cc2ccc3c(c2)OCO3)CC1 | 0 | -14 | 6 | 14 | -1 | 2
CCOC(=O)c1c(-c2ccccc2)[nH]c2ccc(O)cc12 | 0 | 98* | -8 | 1 | 0 | 1
CC(C)(C)OC(=O)C[C@@H]1C/C=C\C[C@H](CC(=O)N(CCO)Cc2ccccc2)C(=O)N[C@@H](Cc2c[nH]c3ccccc23)COC1=O | 1 | 2 | -17 | 12 | -2 | 7
CCn1c(=O)n(CC)c2cc(N3CCCC3)c(NC(=O)c3ccccc3F)cc21 | 0 | · | 23 | 8 | 2 | 4
COCC(=O)N[C@@H]1c2cc(OC)c(OC)cc2C[C@H]1OCc1ccccc1 | 0 | · | · | · | · | ·
O=C(Cc1cccs1)Nc1ccc(F)cc1 | 0 | -2 | 14 | 10 | 1 | 0
O=C(c1ccccc1/S(=N/S(=O)(=O)c1ccccc1)N1CCOCC1)N1CCOCC1 (centres undefined) | 0 | -3 | 112 | 13 | 0 | -1
COc1cc(/C=N/NC(=S)N/N=C/c2cc(OC)c(OC)c(OC)c2)cc(OC)c1OC | -2 | 88* | -3 | -12 | -1 | 26
CCN(CC)c1ccc2c(c1)oc(=O)c1c(Cl)cc(=O)oc12 | 0 | 97* | 30 | -136 | ? | 15
CCc1nc2n[nH]c(N)c2c2c1CSC(C)(C)C2 | 0 | 87* | 2 | 4 | 0 | 0
CCN1CCCc2cc(CN(CCN3CCOCC3)C(=S)Nc3ccccc3OC)ccc21 | 0 | 99* | 12 | 15 | 1 | 11
CCN(Cc1ccccc1)C(=O)COC(=O)Cn1cnc2ccccc21 | 0 | -4 | -8 | -3 | -1 | 1
COc1ccccc1/C=C1\SC(=S)N(NS(=O)(=O)c2ccc(C)cc2)C1=O | 0 | 97* | 13 | 0 | 0 | 0
CC(NC(=O)c1cc(S(=O)(=O)N(C)C)ccc1Cl)c1ccc(-n2ccnc2)cc1 (centres undefined) | 0 | 1 | -5 | 2 | 2 | 19
CCC/C(O)=C1\C(=O)CC(C)(C)CC1=Nc1ccc(OC)cc1 | 0 | · | 2 | -14 | 1 | -1
C1CN(CC23CC4CC(CC(C4)C2)C3)CCO1 | 0 | -4 | 344* | 14 | 1 | -1
CCOc1ccccc1Nc1cc(C)c2cccc(C)c2n1 | 0 | · | -19 | 7 | 0 | 36
Cc1ccc(NC(=O)c2cc([N+](=O)[O-])ccc2NCc2cccnc2)cc1Cl | 0 | -4 | -10 | 9 | 1 | 51*
Cc1cc(N=Nc2ccccc2C(=O)O)c(C)c(C)c1O | 0 | 81* | -20 | 2 | -1 | 4
Cc1cc(C)nc(SCC(=O)Nc2nonc2N)n1 | 0 | 9 | 37 | 35 | 1 | 4
COC(=O)/C=C1/SC(=NC(=O)c2ccc(F)cc2)NC1=O | 0 | 3 | 4 | -3 | 0 | 4
Oc1ccc(N=Nc2ccc3ccccc3c2)cc1 | 1 | 23 | 263 | -1 | -7 | 18
O=C(NC(=S)Nc1ccc(O)cc1)C1CCCC1 | 0 | · | -10 | 5 | 1 | 0
COc1ccc(N/C=C2/Sc3ccccc3NC2=O)cc1 | 0 | 16 | -7 | 12 | -8 | 55*
O=C(NC(=S)Nc1cccc(O)c1)C1CCCCC1 | 0 | 41 | 29 | -2 | 1 | -2
SMILES | Efflux pump mplx | ALR inh | Mot1-301 SUMO | VLA-4 inh | Bfl-1 A1 inh | AHR activator
Cc1cccc(C)c1NC(=O)CCS(=O)(=O)c1ccc(Br)cc1 | 0 | -4 | -20 | 3 | 1 | 1
CCc1ccc(C(=O)Nc2nc3ccccc3[nH]2)cc1 | 0 | 0 | -11 | -4 | -8 | 51*
O=c1c2c3c(sc2ncn1/N=C/c1ccc([N+](=O)[O-])o1)CCCC3 | 0 | -14 | 290* | 6 | 0 | 2
Cc1cc(C)nc(NS(=O)(=O)c2ccc(NC(=O)NC3CCCCC3)cc2)n1 | 0 | 98* | 4 | -3 | -2 | 1
Cn1cc(Br)c(C(=O)NNC(=O)Cc2ccc(Cl)cc2)n1 | 0 | · | 254 | 12 | 0 | 3
CC(CCc1ccccc1)NC(=O)C1CCC1 (centres undefined) | 0 | -3 | 20 | -2 | 1 | 3
C/C(=N\Nc1nncc2ccccc12)c1ccc(O)cc1 | 0 | 6 | -13 | -11 | 0 | 17
CCCc1nc(SC2CCCC2)c2c(=O)n(C)c(=O)n(C)c2n1 | 0 | 98* | 14 | -1 | 0 | 13
O=C(CSC1=NCCN1)Nc1cccc(C(F)(F)F)c1 | 0 | 100* | 0 | 0 | 0 | 2
CC1CCN(CCCOc2ccc(Cl)cc2Br)CC1 | 0 | 1 | · | 2 | 0 | 2
O=C(CN1c2ccccc2S(=O)(=O)c2ccccc21)Nc1ccccc1F | 0 | -6 | 0 | 16 | 0 | 4
COc1ccc(NC(=O)c2ccccc2S(=O)c2ccccc2C#N)cc1 (centres undefined) | 0 | -25 | 273 | -4 | 0 | 15
NC(=O)c1ccc(NC(=O)CSc2nncn2-c2ccccc2)cc1 | 0 | -3 | 11 | 3 | 0 | 1
N#Cc1ccc(Oc2cccc3cccnc23)c([N+](=O)[O-])c1 | 0 | -6 | 10 | 10 | 0 | 9
CC(C(=O)NCC1CCCCC1)N(C)CC(=O)Nc1ccc(N2CCOCC2)cc1 (centres undefined) | 0 | 92* | 299 | 6 | 1 | 3
CCC1CCCCN1S(=O)(=O)c1ccc(C(=O)Nc2nnc(C3=COCCO3)o2)cc1 (centres undefined) | 0 | 95* | 0 | 7 | 0 | 4
C[C@H]1CCC(=O)N([C@H](CN=[N+]=[N-])Cc2ccccc2)CC1 | 0 | -1 | 8 | 4 | 0 | -2
O=C(N/N=C/c1cn(-c2ccccc2)nc1-c1cccnc1)c1cccnc1 | 0 | 13 | 0 | -7 | 1 | 20
CC1(C)Cc2c(c(N3CCCC3)nc3sc4c(N5CCNCC5)ncnc4c23)CO1 | 0 | · | -26 | 5 | 1 | 4
Cc1ccc2[nH]c3c(N4CCOCC4)ncnc3c2c1 | 0 | -21 | -6 | 1 | -1 | 73*
CCn1cc(SCC(=O)NC2CCCC2)c2ccccc21 | 0 | 10 | -13 | 7 | 0 | 5
Cc1ccc(C#N)c(SCC(=O)Nc2nccs2)n1 | 0 | 3 | 5 | 12 | -4 | 63*
CCOC(=O)c1ccc2[nH]c(C)c(C)c2c1 | 0 | 98* | -9 | 5 | 0 | -1
CCCN(CCC)C(=O)Cn1c(=O)n(CCCCC(=O)NCc2ccco2)c(=O)c2ccccc21 | 0 | -4 | 294* | 41 | 0 | 0
